GLS inhibitor – blocks human kidney-isoform glutaminase activity. O94925. GLS enzymatic activity, qHTS titration. Potency, µM (highest dose often 45.5 µM), for the others: at the highest dose activity change, negative = inhibition, hits mostly inhibitors. 410,000 tested, 0.21% active; note: potency is the fitted concentration of half-maximal effect; % is set by controls: 0 for no effect and ±100 for the full control effect
Target sequence (O94925 whole entry, looked up, canonical isoform): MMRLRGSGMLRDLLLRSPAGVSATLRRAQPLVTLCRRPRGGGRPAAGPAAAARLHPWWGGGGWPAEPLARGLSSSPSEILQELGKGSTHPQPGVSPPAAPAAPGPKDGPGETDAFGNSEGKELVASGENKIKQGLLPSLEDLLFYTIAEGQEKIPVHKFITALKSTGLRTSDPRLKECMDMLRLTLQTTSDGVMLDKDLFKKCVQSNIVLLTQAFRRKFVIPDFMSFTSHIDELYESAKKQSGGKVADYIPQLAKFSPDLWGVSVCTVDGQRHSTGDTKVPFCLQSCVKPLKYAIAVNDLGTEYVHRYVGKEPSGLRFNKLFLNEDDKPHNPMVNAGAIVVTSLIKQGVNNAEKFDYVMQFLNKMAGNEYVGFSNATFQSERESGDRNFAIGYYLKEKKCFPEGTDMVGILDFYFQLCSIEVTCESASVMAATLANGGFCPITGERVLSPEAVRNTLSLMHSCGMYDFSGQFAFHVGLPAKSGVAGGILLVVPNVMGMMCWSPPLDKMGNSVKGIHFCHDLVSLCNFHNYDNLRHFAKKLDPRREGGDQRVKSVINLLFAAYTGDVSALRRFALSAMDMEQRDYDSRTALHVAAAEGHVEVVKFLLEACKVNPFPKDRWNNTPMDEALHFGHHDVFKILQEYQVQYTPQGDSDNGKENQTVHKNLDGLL
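Compounds were pin-transferred onto hKGA, after which L-glutamine (1 mM solution) and a detection mix of glutamate oxidase, HRP and Amplex Red were added. Initial and 30 min RT fluorescence reads were collected.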
HEK293 tox – cytotoxic in the GLP-1 receptor inverse agonist counter-screen; AID 624418; Potency, µM (doses to about 38.3 µM), for inactives: at the highest dose activity change, negative = inhibition, hits mostly inhibitors; HEK293 cAMP-luciferase reporter cells, luminescence, 24 h; 410,000 tested, 0.13% active;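 note: loss of luciferase light is scored as toxicity; potency is the fitted concentration of half-maximal effect; % is set by controls: 0 for no effect and ±100 for the full control effect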
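Luminescence readout: signal drop marks cytotoxicity. Plated cells grew 12 h at 37 °C, 5% CO2, received 23 nL compound for 24 h, then got luciferase reagent, read after 12 min at RT.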
KCNH2 3.1 block – blocks the human KCNH2 3.1 channel isoform. 340,000 tested, 0.95% active. U2OS KCNH2 3.1, thallium flux FluxOr; hits give low values. AID 720553. activity change, % (tested at about 1.8 µM);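 active = maximum activity change below -70%; inconclusive = maximum activity change from -70% to -50%; inactive = maximum activity change above -50%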;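 note: thallium influx rate constant from kinetic fluorescence after stimulation buffer; % is set by controls: 0 for no effect and ±100 for the full control effect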
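Steps: virus added to U2OS suspension (4 h, RT, dark); medium with 10% FBS added, cells plated, 37 C overnight; FluxOr/Red40 loading buffer 45 min RT; stimulation buffer, 2 min kinetic read; rate constant normalized.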
KCNH2 WT inh – KCNH2 (human, wildtype) channel inhibition; 340,000 tested, 0.37% active; U2OS, BacMam KCNH2, thallium flux FluxOr; hits give low values; activity change, % at 1.84 µM; AID 720551; Q12809;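 active = maximum activity change below -70%; inconclusive = maximum activity change between -70% and -50%; inactive = maximum activity change above -50%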; note: % is set by controls: 0 for no effect and ±100 for the full control effect
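U2OS cells were transduced with wild-type KCNH2 virus (2.03 x 10^8 / mL) for 4 h at room temperature, then cultured overnight at 37 C. Thallium flux was read with FluxOr dye. Rate constants were normalized to DMSO controls.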
GLP-1R inv ag – inverse agonists of human GLP-1 receptor | HEK293 GLP-1R CRE-luciferase, luminescence, 24 h; GLP-1R form is constitutively active | Potency, µM (series often up to 38.3 µM), inactives show at the highest dose activity change, negative = inhibition, usual class: inhibitors | 410,000 tested, 1.6% active | AID 624417; note: potency is the fitted concentration of half-maximal effect; % is set by controls: 0 for no effect and ±100 for the full control effect; nearly all actives have a fitted effect of over 55% in size
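qHTS in 1536-well format: reporter HEK293 cells expressing constitutive GLP-1R activity in DMEM + 10% Nu serum, 24 hr with compounds at 37 deg C, luminescence read after 12 min with detection reagent.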
GLP-1R agonist – activates the human GLP-1 receptor; P43220; HEK293 GLP-1R CRE-luciferase, luminescence, 4-6 h; cells express a hypersensitive GLP-1R form; Potency, µM (titrated, usually from 45.6 µM), without a hit: at the top dose activation, actives largely listed as activators; 380,000 tested, 0.007% active; AID 624172; note: potency is the fitted concentration of half-maximal effect; % of control where 0% means no effect
Numbers without * were called inactive; ? = inconclusive; . = no result given; ! = not confirmed by another sample. Shown are actives, neighbours in structure and some others; about 2.8% of the full set was active somewhere. Unless noted, calls come from the whole dose curve; as a rule, active = well fitted curve in the direction sought with a large enough effect; inconclusive = small, poorly fitted or top-dose-only effect, or another doubt; inactive = no such curve, though single readings can be large; an effect the other way counts as inactive or inconclusive.

SMILES	GLS inhibitor	HEK293 tox	KCNH2 3.1 block	KCNH2 WT inh	GLP-1R inv ag	GLP-1R agonist
O=c1c(Cc2ccc(F)cc2)c(O)ccn1Cc1cccc(Cl)c1	2%	-7%	0	-1	7.9µM*	-10%
CCN1CCCC(Sc2nc3c([nH]2)c(=S)n(C)c(=O)n3C)C1 (centres undefined)	8%	?	-7	10	4.5µM*	0%
O=C(COc1ccc2ccccc2c1)NNC(=O)Cc1ccccc1	4%	-17%	14	0	-23%	-11%
Cc1ccc(Cl)cc1NC(=O)Nc1cn(CC(C)C)c(=O)c2ccccc12	-5%	0%	.	.	9%	.
O=C(CS(=O)(=O)Cc1ccccc1)NCCc1ccc(F)cc1	-1%	-2%	-78*	3	?	-2%
COc1nc(N2CCOCC2)nc(C)c1[N+](=O)[O-]	7%	76%	16	-107*	13%	-2%
CCCOc1ccc(C(=O)Nc2cc(S(=O)(=O)N3CCOCC3)ccc2N2CCOCC2)cc1	0%	-5%	-10	-8	0%	-2%
O=C(c1nc(-c2ccc(Cl)cc2)n2c1CCCCC2)N1CCN(c2ccccc2F)CC1	-1%	-13%	.	.	?	.
CCOc1ccc(C(=O)Nc2ccc3oc(-c4ccc5ccccc5c4)nc3c2)cc1	4%	-6%	.	.	12%	.
COc1ccc(S(=O)(=O)c2c(C)c(NS(=O)(=O)c3ccccc3)cc(C)c2O)cc1	3.2µM*!	8%	1	-3	?	5%
CCOC(=O)Nc1ccc2c(c1)N(C(=O)OC)c1ccccc1CC2	-2%	-25%	17	2	-24%	1%
Nc1nc(Cl)nc2c1ncn2C1CC(O)C(CO)O1 (centres undefined)	8%	-5%	-1	-11	5.6µM*	19%
Cc1cc(F)ccc1NC(=O)C1CCC(CNS(=O)(=O)c2ccc3c(c2)CCCC(=O)N3)CC1 (centres undefined)	1%	2%	.	.	-9%	.
O=C(c1ccc(Br)cc1)N1CCC2(CC1)NCCc1[nH]cnc12	-10%	0%	-87*	?	-2%	1%
Cc1ccc(S(=O)(=O)c2nc(-c3ccccc3Cl)oc2N2CCN(C)CC2)cc1	5%	-4%	-44	25	10µM*	8%
CC(C)c1ccc(/C=C/C(=O)NC(=S)NN2CCOCC2)cc1	17%	?	-9	0	42%	-1%
CO/N=C1/CC2(CC3CC(C/C=C(/C)CC(C)/C=C\C=C4\COC5C(O)C(C)=CC(C(=O)O3)C45O)O2)OC(/C(C)=C/C(C)C)C1C (centres undefined)	-2%	.	.	.	.	-4%
Cn1c(=O)c2cc(C(=O)N3CCN(c4cccc(C(F)(F)F)c4)CC3)sc2c2ccccc21	-4%	2%	.	.	11%	.
Cc1c(C(=O)c2ccc(F)cc2)c2ccccn2c1CCc1ccccn1	11%	-12%	-7	-5	10µM*	4%
COc1cc(/C=C/c2sc3ccccc3[n+]2CCCS(=O)(=O)[O-])ccc1O	?	10µM*	-4	-3	31%	-3%
CCCCCc1cc(=O)oc2c(C(CCN3CCCCC3)c3ccc4c(c3)OCO4)c(OC)cc(OC)c12 (centres undefined)	6%	2%	-42	-80*	-1%	4%
O=C(O)C1C2C=CC(C2)C1C(=O)NCCCN1CCCC1=O (centres undefined)	-14%	6%	12	-128*	3%	3%
COc1ccc(-n2c(C)nc3cc(C(=O)NCCN4CCOCC4)ccc32)cc1	1%	-17%	3	-183*	0%	1%
Cc1[nH]c2ccccc2c1Cc1nnc(SCc2ccccc2)o1	13%	-25%	-22	2	11µM*	9%

From PubChem BioAssay
